From PubChem
Shiga toxin inh – A qHTS for Small Molecule Inhibitors of Shiga Toxin; Vero cells, Shiga toxin protein synthesis inhibition reporter; inhibition, % at 38.7 µM; 290,000 compounds, 9.2% hits; AID 2315, 2010; in the data active = inhibition mostly above about 28%, no sharp cut-off; inactive = mostly below about 43%; also: 0% is about no effect
Marburg entry inh – qHTS for inhibitors of binding or entry into cells for Marburg Virus | Marburg virus pseudotyped entry inhibition, cell reporter | Potency, µM (doses to about 37.8 µM), for inactives: at the top dose activity change, negative = inhibition, hits mostly inhibitors | 300,000 compounds, 1.8% hits; calls by dose curve; tested in HEK293 cells; also: potency is read from the fitted curve at half-maximal effect; % is scaled to controls: 0 for no effect and ±100 for the full control effect
CHX counter – Cycloheximide Counterscreen for Small Molecule Inhibitors of Shiga Toxin; cell reporter, cycloheximide protein synthesis inhibition counterscreen; max response, %; 300,000 compounds, 12% hits; AID 2314, 2010; in the data active = max response mostly above about 13%, no sharp cut-off; inactive = mostly below about 14%; also: read at 38.3 µM for the half of the compounds with a filed dose; 0% is about no effect
FMDV antiviral – High Throughput Screening for Foot and Mouth Disease Virus Antivirals. FMDV antiviral cell-based qHTS. Potency, µM (series often up to 57.9 µM), for inactives: top-dose activity change, negative = inhibition, actives largely listed as inhibitors. 410,000 compounds, 1.2% hits. AID 1159524, 2015; calls by dose curve; tested in HEK293T cells; also: read-out not given here; potency is read from the fitted curve at half-maximal effect; % is scaled to controls: 0 for no effect and ±100 for the full control effect; nearly all actives have a fitted effect of over 45% in size
HCV inh – qHTS Assay for Inhibitors of Hepatitis C Virus (HCV); Huh7.5.1 HCVcc-Cre infection, luciferase reporter, 44 h; Potency, µM (top dose mostly 41.8 µM), for the others: at the highest dose activity change, negative = inhibition, most hits filed as inhibitors; 340,000 compounds, 3.4% hits; active = well fitted inhibition curve with a large enough effect; inconclusive = small, poorly fitted or top-dose-only effect, or another doubt; inactive = no such curve, though single readings can be large or run the other way; also: potency is read from the fitted curve at half-maximal effect; % is scaled to controls: 0 for no effect and ±100 for the full control effect
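A cell-based infection assay in which seeded cells (1,000 per well) receive test compound after 4 h, are inoculated with HCVcc-Cre at approximately 0.5 moi, and are incubated 44 h before luminescence detection.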
Lassa entry inh – qHTS for Inhibitors of binding or entry into cells for Lassa Virus; Lassa virus pseudotype entry inhibition, cell reporter; 300,000 compounds, 1.2% hits; Potency, µM (series often up to 37.9 µM), for inactives: at the top dose activity change, negative = inhibition, usual class: inhibitors; calls by dose curve; tested in HEK293 cells; also: potency is read from the fitted curve at half-maximal effect; % is scaled to controls: 0 for no effect and ±100 for the full control effect; nearly all actives have a fitted effect of over 50% in size
Active calls of the source: *; ? = inconclusive; nt = not tested or not shown; [ ] = dose if it differs, or a comment. An excerpt weighted towards active compounds, which were near 13% of everything screened.

SMILES	Shiga toxin inh	Marburg entry inh	CHX counter	FMDV antiviral	HCV inh	Lassa entry inh
COc1ccc(C(C)(NC(C)=O)c2nc(-c3ccc(F)cc3OC)cs2)cc1 (centres undefined)	nt	nt	nt	-22.3%	nt	nt
O=C(CCC(=O)Nc1ccccc1)N/N=C/c1ccc2c(c1)OCO2	71.1*	19.4%[46.1 µM]	40.0*	26.8%	8.9%	1.5%[46.1 µM]
CCOc1ccc(-c2cc(C(=O)N3CCC4(CC3)OCCO4)c3ccccc3n2)cc1	nt	10.8%[46.1 µM]	nt	32.1%	-1.3%	?
O=C(CCc1ccccc1)Nc1ccncc1	1.8	1.9%	0.4	2.5%	-9.4%	0.3%
COc1ccc(-c2cc(C(=O)N3CCC4(CC3)OCCO4)c3ccccc3n2)cc1	38.7	nt	24.9*	11.0%	-0.1%	nt
C=CC1CN2CCC1CC2[C@@H](OC(=O)c1ccc(OC)cc1)c1ccnc2ccccc12 (some centres undefined)	-23.9	11.2µM*	-7.0	?	19.9%	?
O=C(Cn1cnc([N+](=O)[O-])n1)N/N=C/c1cccc(Cl)c1	-34.7	nt	-4.2	-7.1%	19.4%	nt
CC(C)Oc1ccc(C(=O)Nc2ccc(Cl)c(S(=O)(=O)Nc3ccc(Cl)cc3)c2)cc1	13.3	?	2.6	-1.1%	?	11.2µM*
Cc1ccc(Sc2c([N+](=O)[O-])c(=O)n(C)c3ccccc23)cc1	10.8	nt	10.2*	22.4µM*	?	nt
Cc1nn(C(C)C(=O)Nc2ccccc2C(F)(F)F)c(=O)c2c1sc1ccccc12 (centres undefined)	nt	?	nt	-10.1%	nt	26.9%[46.1 µM]
CC(=O)c1c(C)[nH]c(C(=O)OCC(=O)N(Cc2ccccc2)C(C)(C)C)c1C	nt	?	nt	-20.9%	1.4%	-28.3%
COC(=O)c1c(C)sc(-c2c(-c3ccc4c(c3)OCCO4)[nH]c3[nH]c(=O)[nH]c(=O)c23)c1O	nt	-14.5%[46.1 µM]	nt	-23.1%	nt	19.7%[46.1 µM]
Cc1ccc(CNc2oc(-c3cccs3)nc2C#N)cc1	17.4	-2.1%	19.8	nt	-28.4%	-6.7%
O=C(Nc1ccccc1)C(Cl)C(=O)c1ccccc1 (centres undefined)	nt	nt	36.1*	68.2%	4.3%	nt
O=C(CN1CCN(S(=O)(=O)c2ccccc2Cl)CC1)NCC1(N2CCOCC2)CCCCC1	nt	20.0%[46.1 µM]	nt	-7.5%	-4.4%	?
O=C(COC(=O)c1cc([N+](=O)[O-])ccc1N1CCOCC1)Nc1ccccc1OC(F)F	nt	-13.3%	nt	-9.0%	?	?
CC(C)(C)NS(=O)(=O)c1ccc(CCC(=O)Nc2cc(Cl)ccc2Oc2ccccc2)cc1	-5.9	8.91µM*	12.0	?	8.91µM*	?
CC[C@]12c3[nH]c4ccccc4c3CCN1C(=O)C(CC(=O)NCc1ccco1)C[C@@H]2C(=O)N1CCN(C(=O)C2CC2)CC1 (some centres undefined)	nt	nt	nt	0.6%	0.794µM*	nt
COc1ccc(OC)c(S(=O)(=O)N2CCC(NC(=O)c3ccccc3)CC2)c1	-10.5	nt	-4.6	-27.6%	-13.3%	nt
O=C(NCCC1=CCCCC1)NC12CC3CC(CC(C3)C1)C2	70.3*	-17.9%	43.7*	-24.1%	-19.1%	?
O=C(NCCNc1ccc(Cl)cc1[N+](=O)[O-])c1ccccc1F	19.2	nt	12.3*	13.8%	-9.6%	nt
CCOC(=O)Cc1csc(NC(=O)Nc2ccc(Cl)cc2)n1	19.4	?	1.9	?	11.2µM*	?
CC1CCCCN1Cc1c(O)ccc2c(=O)c(-c3nc4ccccc4s3)c(N)oc12 (centres undefined)	63.1*	2.51µM*	40.2*	?	10µM*	?
CNC(=O)/C(C#N)=C\c1cc(C)n(-c2ccc(N3CCOCC3)cc2)c1C	-1.4	?	11.1	-13.6%	3.4%	-6.0%[46.1 µM]
Cn1c(SCc2nc3ccccc3[nH]2)nnc1-c1cccnc1	31.2	?	14.0	15.2%	16.1%	-1.8%
SMILES	Shiga toxin inh	Marburg entry inh	CHX counter	FMDV antiviral	HCV inh	Lassa entry inh
COC(=O)C(O)(c1ccc(NC(=S)NC(=O)c2ccc(Cl)cc2Cl)cc1)C(F)(F)F (centres undefined)	4.1	4.0%	-2.2	0.0%	?	?
CC(=O)Nc1ccc(S(=O)(=O)NCC2CCC(C(=O)N3CCCCCC3)CC2)cc1 (centres undefined)	-5.0	-3.1%	-2.5	-16.8%	-2.5%	3.55µM*
COc1ccccc1CNC(=O)c1ccc(CNc2c(N3CCCC3)c(=O)c2=O)cc1	-9.6	-0.1%	-6.5	-4.2%	-16.3%	-3.4%
S=C(Nc1ccccc1)N1CCN(C/C=C/c2ccccc2)CC1	-4.3	?	-2.0	-20.5%	?	?
CC(CO)Nc1nc(SCc2ccccc2)nc2sc3c(c12)CCC3 (centres undefined)	-2.0	9.5%	12.8	-23.0%	12.6µM*	22.5%
Cc1ccccc1CSCC(=O)NCCSc1ccccn1	33.1	11.5%[46.1 µM]	22.4*	20.1%	0.9%	nt
Cc1cc(=O)oc2cc(NC(=O)c3ccccc3OC(F)F)ccc12	115.0*	4.8%[46.1 µM]	30.0*	67.1%	?	-12.9%
CC(=O)c1ccc(NC(=O)NC2CCCc3ccccc32)cc1 (centres undefined)	3.8	nt	0.5	0.2%	?	nt
CCC1CCCCN1C(=O)c1ccc2nc(Cc3ccc(OC)cc3)oc2c1 (centres undefined)	77.5*	nt	35.5*	55.3%	-4.9%	nt
Cc1ccc(NC(=O)NC(=O)N(C(C)C)S(=O)(=O)c2ccc(C)cc2)cc1	31.4	nt	22.6*	0.8%	18.6%	nt
Cc1nnc(NC(=O)c2ccco2)s1	-10.6	2.2%	1.5	20.7%	0.5%	1.9%
CN1CCc2c(sc(NC(=O)C3COc4ccccc4O3)c2C(N)=O)C1 (centres undefined)	31.8	16.5%	22.2*	15.6%	nt	?
COc1ccc(OC)c(NC(=O)c2ccc3nc(-c4ccccc4)c(-c4ccccc4)nc3c2)c1	-12.3	-1.0%	-6.0	nt	4.0%	nt
Cc1cccc(N(CC(=O)NCCSCc2ccccc2)S(C)(=O)=O)c1C	-14.4	4.4%[46.1 µM]	-6.3	-12.5%	-10.3%	14.0%
CCc1ccccc1-n1c(SCC(=O)Nc2ccc3c(c2)OCCO3)nc2[nH]ncc2c1=O	111.8*	-0.7%	52.8*	?	?	?
CCN(CC(=O)Nc1ccccc1OC)C(=O)c1ccc2[nH]c3c(c2c1)CC(C)CC3 (centres undefined)	nt	nt	nt	?	10µM*	nt
COc1ccc(NC(=S)Nc2ccccc2)cn1	3.9	0.3%	-1.9	-21.4%	-1.9%	12.8%
Cc1cc(C(=O)N/N=C/c2ccccc2)c(C)o1	68.1*	?	58.3*	14.0%	-2.7%	-6.2%[46.1 µM]
CC1CCCCN1Cc1c(O)ccc2c(=O)c(-c3ccccc3Cl)c(C(F)(F)F)oc12 (centres undefined)	nt	?	nt	0.0%	nt	-4.3%[46.1 µM]
O=C(c1ccc(OC(F)(F)F)cc1)c1ncc[nH]1	65.4*	nt	39.0*	55.3%	8.4%	nt
COc1ccc(CCNC(=O)NC23CC4CC(CC(C4)C2)C3)cc1	62.1	-24.3%	30.2	nt	-13.4%	2.6%
COc1ccc(C(=O)c2nccc3ccccc23)cc1	47.7	?	36.8*	-23.1%	6.0%	23.1%
O=c1c2ccccc2oc2ccc(C#CC3(O)CCCCC3)cc12	nt	nt	nt	31.6µM*	?	nt
NS(=O)(=O)c1ccc(NC(=O)/C=C/c2ccc3c(c2)OCO3)cc1	18.0	?	5.1	12.5%	?	?
Cn1ncc(Br)c1C(=O)NC1CCCCCC1	-3.0	nt	-1.5	-19.2%	10.9%	nt
Oc1ccc(-c2cnns2)c(O)c1	-3.9	?	-1.9	-18.9%	?	11.2µM*
